# Tests used:
# Experiment in all cases: PBM binding z-score (relative to random genomic background probes); higher = stronger binding; sequences stand for … in GC…GCGATTGACAGCGTAGAATGAAGG
# [1] = system: FXR:RXRa (NR concentration 270 nM, RXRa partner concentration 90 nM)
# Summary of the method: (§1)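 Each nuclear receptor dimer, without ligand, was incubated for 1 h on custom Agilent 4×180K protein-binding microarrays. Binding was detected with antibodies against each partner (one per run), and scanned fluorescence was regression-normalized. The binding z-scores are referenced to random human genomic background probes.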
# [2] = system: LXRa:RXRa (NR concentration 270 nM, RXRa partner concentration 90 nM)
# Summary of the method: as §1
# [3] = system: LXRa homodimer (NR concentration 270 nM)
# Summary of the method: as §1
# [4] = system: LXRb:RXRa (NR concentration 270 nM, RXRa partner concentration 90 nM)
# Summary of the method: as §1
# [5] = system: LXRb homodimer (NR concentration 270 nM)
# Summary of the method: as §1
# [6] = system: PPARa:RXRa (NR concentration 270 nM, RXRa partner concentration 90 nM)
# Summary of the method: as §1
# [7] = system: PPARg:RXRa (NR concentration 180 nM, RXRa partner concentration 90 nM)
# Summary of the method: as §1
# [8] = system: PPARg:RXRa 270nM:90nM, anti-RXR (NR concentration 270 nM, RXRa partner concentration 90 nM)
# Summary of the method: as §1
# [9] = system: PPARg:RXRa 30nM:10nM, anti-RXR (NR concentration 30 nM, RXRa partner concentration 10 nM)
# Summary of the method: as §1
# [10] = system: PPARg:RXRa 90nM:30nM, anti-RXR (NR concentration 90 nM, RXRa partner concentration 30 nM)
# Summary of the method: as §1
# [11] = system: PPARg:RXRa DBDmut IVT, anti-RXR (DBD mutation: RXRa K156A/R161A, NR concentration 270 nM, RXRa partner concentration 90 nM)
# Summary of the method: as §1
# [12] = system: PPARg:RXRa IVT, anti-PPARg (NR concentration 270 nM, RXRa partner concentration 90 nM)
# Summary of the method: as §1
# [13] = system: PPARg DBDmut:RXRa IVT, anti-PPARg (DBD mutation: PPARg1 K132A/R137A, NR concentration 270 nM, RXRa partner concentration 90 nM)
# Summary of the method: as §1
# [14] = system: PPARg DBDmut IVT, anti-PPARg (DBD mutation: PPARg1 K132A/R137A, NR concentration 270 nM)
# Summary of the method: as §1
# [15] = system: PPARg homodimer (NR concentration 180 nM)
# Summary of the method: as §1
# [16] = system: PXR:RXRa (NR concentration 270 nM, RXRa partner concentration 90 nM)
# Summary of the method: as §1
# [17] = system: PXR homodimer (NR concentration 270 nM)
# Summary of the method: as §1
# [18] = system: RARa:RXR (NR concentration 270 nM, RXRa partner concentration 90 nM)
# Summary of the method: as §1
# [19] = system: RARa homodimer (NR concentration 270 nM)
# Summary of the method: as §1
# [20] = system: RARb:RXRa (NR concentration 270 nM, RXRa partner concentration 90 nM)
# Summary of the method: as §1
Sequence,PBM binding z-score [1],PBM binding z-score [2],PBM binding z-score [3],PBM binding z-score [4],PBM binding z-score [5],PBM binding z-score [6],PBM binding z-score [7],PBM binding z-score [8],PBM binding z-score [9],PBM binding z-score [10],PBM binding z-score [11],PBM binding z-score [12],PBM binding z-score [13],PBM binding z-score [14],PBM binding z-score [15],PBM binding z-score [16],PBM binding z-score [17],PBM binding z-score [18],PBM binding z-score [19],PBM binding z-score [20]
AGAACGAGGGCACGCTGAGTTGATAGAAGAGTAG,0.553,0.362,-0.441,0.106,-0.925,2.09,2.05,1.54,0.398,1.11,3.93,3.46,0.756,0.00527,0.193,1.28,-0.0963,0.661,-0.807,2.31
CGAACTAGGTCAGCCAGGACAGTGAATACATTGA,1.87,0.875,0.291,0.649,-0.648,3.55,6.1,5.28,2.28,4.35,7.76,7.73,1.49,0.655,1.34,0.744,-0.0382,0.595,0.0532,3.45
CCTTACGGGTCACCGACAGGTTATAGCATTTGGA,6.22,4.88,0.46,3.96,-0.223,5.69,6.3,5.64,2.16,4.6,2.51,4.22,0.292,0.016,3.32,4.11,-0.087,5.27,0.277,4.52
ACTAGCAGGCCAAGTTTGGGGCACTCAAACAAAG,-0.415,-0.546,-0.667,-0.397,-1.03,-0.148,-0.208,-0.509,-0.663,-0.441,0.771,0.921,-0.182,-0.0456,-0.843,-0.333,-0.763,0.00988,-0.881,0.744
ACTCGGAGGACAAAGGTCAGAGCAACGCCAGTGA,4.23,4.45,1.56,3.47,0.134,5.14,7.86,7.16,6.17,7.18,0.873,3.67,0.771,-0.247,2.78,3.99,0.422,5.03,0.859,4.58
TCTAGTTAGTCAAAGGTCACACACTCGAAATGCG,5.6,5.78,4.78,5.34,1.76,5.98,8,7.8,6.86,8.1,2.7,4.43,1.17,3.06,5.38,5.63,2.01,6.72,3.05,4.74
AGAATGAGGTTACCAAAGATCTGGGAAACGCTTG,1.57,2.23,-0.414,1.23,-0.401,3.4,2.74,2.37,0.756,1.91,3.41,3.25,0.193,0.0654,0.163,0.907,-0.203,1.77,-0.536,1.98
GGAACGAGGGCCAAGTTGATAGCATCTGTCGACG,-0.236,-0.341,-0.454,-0.778,-0.949,0.213,0.734,1.4,0.144,0.913,0.254,-0.0508,-1.09,-0.973,-0.0593,-0.242,-0.456,-0.293,-0.285,0.806
CCGACTGGGGCATGAGGTTACCATAAGCCAGCCC,0.319,1.56,-0.254,0.386,-1.09,1.72,2.04,2.41,0.402,1.62,3.01,3.6,-1.07,-0.773,0.383,0.287,-0.219,1.06,-0.49,1.42
ACAACGAGGGCACGCTGAGTTGATAGCAGAGTAG,0.762,0.503,-0.519,0.00813,-0.476,1.58,1.65,1.19,0.248,0.944,3.61,3.13,0.767,0.323,0.345,1.22,0.145,0.573,-0.791,2.63
GCATATAGGTAATACAAGGTGATAGTCCGATTGT,1.42,0.97,0.0526,-0.116,-0.184,0.93,1.32,0.737,0.438,0.536,4.05,2.84,1.05,1.46,0.142,0.0575,-0.157,0.688,0.359,-0.103
ATACCAAGGTGATCGTGAGGTCGTTTATACTAAC,1.68,1.66,1.35,1.74,0.0373,1.69,0.492,0.454,-0.0827,0.159,0.676,1.12,0.496,0.607,0.889,3.27,2.05,2.19,0.982,1.51
ACAGACAGATGATGAAGGTAACTCAGGCTATCAT,0.128,-0.0336,0.0406,0.0281,0.222,-0.128,0.719,-0.0905,0.15,-0.00308,-0.169,-0.00444,1.17,0.707,0.677,-0.0799,0.468,0.101,0.591,0.13
CGAACTAGGCCATTGACAGGACAGTGAATAGTAA,-0.28,-0.21,0.0668,-0.366,-0.825,1.53,2.02,1.77,0.274,0.972,6.87,5.51,1.09,0.545,0.245,-0.291,0.0591,-0.304,-0.0299,0.565
